According to PubChem BioAssay AID1159580 (chemical genetic matrix, 2015):
Where “and” joins values, the source holds several entries; their conditions need not be identical. Equal values may be shown once. Screen size: about 5,500 compounds; about 2,000 (36%) were called active. Another 18% or so got no clear call; they are omitted. Cut-off read from the data, not from the text of the source: active = normalized growth mostly below about 0.91 (no sharp cut-off); inconclusive = no clear call, values can overlap the other calls; inactive = mostly above about 0.92. The list shows a part of the results.

Experiment: chemical genetic growth profiling, strain panel (AID 1159580);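 note: tested at 20 µM; growth read once vehicle control cultures reached saturation at 30 °C; 1 = growth at the plate median or of vehicle wells; lower values mean less growth of the strain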
Conditions: S. cerevisiae deletion strains, growth OD

Measured: normalized growth

c1ccc(CC2=NCCN2)cc1
inactive: locus YAL013W, strain DEP1, active compounds read low 1.01 | locus YAL021C, strain ccr4, active compounds read low 1.01 | locus YAL026C, strain drs2, active compounds read low 1.03 | locus YAL030W, strain snc1, active compounds read low 1.01 | locus YBL061C, strain skt5, active compounds read low 1.01 | locus YBR009C, strain hhf1, active compounds read low 0.998 | locus YBR021W, strain FUR4, active compounds read low 0.861 | locus YBR023C, strain chs3, active compounds read low 1.01 | locus YBR171W, strain sec66, active compounds read low 1.03 | locus YBR229C, strain ROT2, active compounds read low 0.983 | locus YBR231C, strain swc5, active compounds read low 1.01 | locus YBR279W, strain paf1, active compounds read low 1.01 | locus YCL011C, strain gbp2, active compounds read low 1.02 | locus YCL016C, strain dcc1, active compounds read low 1 | locus YCL061C, strain MRC1, active compounds read low 1.02 | locus YCL069W, strain vba3, active compounds read low 1.03 | locus YCR088W, strain abp1, active compounds read low 1.01 | locus YDL005C, strain med2, active compounds read low 1.02 | locus YDL035C, strain GPR1, active compounds read low 0.963 | locus YDL040C, strain nat1, active compounds read low 1 | locus YDL074C, strain BRE1, active compounds read low 1 | locus YDL101C, strain DUN1, active compounds read low 0.987 | locus YDL134C, strain PPH21, active compounds read low 0.99 | locus YDL192W, strain arf1, active compounds read low 0.952 | locus YDR001C, strain nth1, active compounds read low 1.01 | locus YDR069C, strain doa4, active compounds read low 1 | locus YDR137W, strain rgp1, active compounds read low 1.03 | locus YDR150W, strain NUM1, active compounds read low 0.983 | locus YDR159W, strain sac3, active compounds read low 0.977 | locus YDR162C, strain NBP2, active compounds read low 0.967 | locus YDR195W, strain ref2 1.02 | locus YDR297W, strain sur2, active compounds read low 1.01 | locus YDR334W, strain swr1, active compounds read low 1.02 | locus YDR335W, strain msn5, active compounds read low 1 | locus YDR392W, strain spt3, active compounds read low 0.933 | locus YEL003W, strain gim4, active compounds read low 1.01 | locus YEL037C, strain rad23, active compounds read low 1.02 | locus YEL061C, strain CIN8 (second series), active compounds read low 1.01 | locus YEL061C, strain CIN8, active compounds read low 0.987 | locus YER015W, strain faa2, active compounds read low 1.01 | locus YER016W, strain bim1, active compounds read low 1.04 | locus YER110C, active compounds read low 0.929 | locus YER111C, strain swi4, active compounds read low 1.02 | locus YER155C, strain BEM2 (second series), active compounds read low 1.02 | locus YER167W, strain BCK2, active compounds read low 0.939 | locus YFR010W, strain ubp6, active compounds read low 1.01 | locus YGL086W, strain mad1, active compounds read low 0.955 | locus YGL167C, strain pmr1, active compounds read low 1.02 | locus YGL173C, strain kem1, active compounds read low 0.998 | locus YGL227W, strain vid30, active compounds read low 1.03 | locus YGL240W, strain doc1, active compounds read low 0.97 | locus YGL248W, strain PDE1, active compounds read low 0.996 | locus YGL253W, strain hxk2, active compounds read low 1.01 | locus YGR078C, strain PAC10, active compounds read low 0.988 | locus YGR135W, strain pre9, active compounds read low 0.937 | locus YGR229C, strain SMI1, active compounds read low 1.01 | locus YGR252W, strain gcn5, active compounds read low 0.898 | locus YHR013C, strain ard1, active compounds read low 1.02 | locus YHR027C, strain rpn1, active compounds read low 1.02 | locus YHR030C, strain SLT2, active compounds read low 0.976 and 0.967 | locus YHR079C, strain IRE1, active compounds read low 0.961 | locus YHR129C, strain ARP1, active compounds read low 0.958 | locus YHR142W, strain chs7, active compounds read low 1.02 | locus YIL066C, strain RNR3, active compounds read low 0.987 | locus YIL073C, strain SPO22, active compounds read low 1.01 | locus YJL092W, strain hpr5, active compounds read low 1.01 | locus YJL095W, strain BCK1 (second series), active compounds read low 1.01 | locus YJL095W, strain BCK1, active compounds read low 1.01 and 0.968 | locus YJL115W, strain asf1, active compounds read low 1.02 | locus YJL129C, strain trk1, active compounds read low 1.03 | locus YJL134W, strain LCB3, active compounds read low 0.969 | locus YJL154C, strain vps35, active compounds read low 1.01 | locus YJL164C, strain tpk1, active compounds read low 1.02 | locus YJL166W, strain qcr8, active compounds read low 1.03 | locus YJL187C, strain SWE1 (second series), active compounds read low 0.988 | locus YJL187C, strain SWE1, active compounds read low 1.02 | locus YJR043C, strain POL32, active compounds read low 0.939 | locus YJR066W, strain TOR1, active compounds read low 0.935
active: locus YCL029C, strain bik1, active compounds read low 0.887 | locus YDL185W, strain tfp1, active compounds read low 0.816 | locus YDR101C, strain arx1, active compounds read low 0.903 | locus YDR318W, strain mcm21, active compounds read low 0.893 | locus YDR388W, active compounds read low 0.923 | locus YDR502C, strain sam2, active compounds read low 0.91 | locus YER155C, strain BEM2, active compounds read low 0.891 | locus YGL078C, strain dbp3, active compounds read low 0.806 | locus YHR079C, strain IRE1 (second series), active compounds read low 0.865 | locus YHR094C, strain hxt1, active compounds read low 0.9 | locus YHR200W, strain rpn10, active compounds read low 0.91 | locus YIL125W, strain kgd1, active compounds read low 0.787 | locus YIR030C, strain dcg1, active compounds read low 0.899 | locus YJL168C, strain set2, active compounds read low 0.915
